# BJeLR viability: BJeLR cell viability loss; 0.17% of 300,000 active; BJeLR (HRASV12) viability, CellTiter-Glo ATP luminescence, 48 h; inhibition, % (no concentration beside the values); in the data active = inhibition above about 50%
# Mtb FBA inh: inhibitors of M. tuberculosis fructose-bisphosphate aldolase; AID 588726; inhibition, % at 1 µM; purified M. tuberculosis FBA, fluorescence read-out; 2.3% of 360,000 active; in the data active = inhibition above about 27%;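 also: 0% = vehicle and 100% = reference inhibitor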
# PrPC surface inh: reduces human prion protein on the cell surface. cell surface PrPC, TR-FRET read-out. P04156. 0.43% of 370,000 active. inhibition, % at 13.8 µM; in the data active = inhibition above about 24%; also: 0% = median of the test wells and 100% = reference compound wells
# GDH-TPI inh: inhibits GDH-TPI coupling enzymes, artifact for Mtb FBA screen | GDH-TPI coupled enzyme counterscreen, NADH absorbance | inhibition, % at 4.8 µM | 1.2% of 360,000 active | AID 588335; in the data active = inhibition above about 30%;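 also: 0% = DMSO wells and 100% = wells lacking the enzyme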
# RecA splice inh: inhibitors of M. tuberculosis RecA intein splicing. P9WHJ3. cell-free RecA intein splicing, fluorescence. inhibition, % (test concentration not listed). 0.75% of 290,000 active; in the data active = inhibition above about 30%;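 also: 0% = vehicle wells and 100% = reference inhibitor control wells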
# PrPC TRFRET cf: confirmation of inhibitors of cell surface human prion protein; inhibition, % at 13.8 µM; shares compounds with PrPC surface inh; 65% of 1,500 active; cell surface PrPC level, TR-FRET; in the data active = inhibition above about 25%
# LD9 cytotox: counter-screen for PrPc inhibitors: cytotoxicity in LD9 cells; AID 743201; shares compounds with PrPC surface inh; luminescence viability; inhibition, % at 13.8 µM; 29% of 1,500 active; in the data active = inhibition above about 9.5%
# * hit, by the source's call; x = not tested or not shown. An excerpt weighted towards active compounds, which were near 4.2% of everything screened.
SMILES,BJeLR viability,Mtb FBA inh,PrPC surface inh,GDH-TPI inh,RecA splice inh,PrPC TRFRET cf,LD9 cytotox
CCc1cccc(C)c1NC(=O)CCCSc1nc2ccccc2s1,0,-1,9,4,-2,x,x
CC(=O)O[C@H]1C(=O)[C@@]2(C)[C@H]([C@H](OC(=O)c3ccccc3)[C@]3(O)C[C@H](OC(=O)[C@H](O)[C@@H](NC(=O)c4ccccc4)c4ccccc4)C(C)=C1C3(C)C)[C@]1(OC(C)=O)CO[C@@H]1C[C@@H]2O,x,2,35*,9,x,24,3
O=C(N/N=C/c1ccc(O)cc1O)/C(=C/c1ccccc1)CCO,-12,0,30*,41*,-17,32*,17*
Fc1ccc(NC(=S)Nc2nccs2)cc1,7,-2,32*,4,0,20,5
COc1ccc(CC(=O)Nc2ccc(N3CCN(c4ccc(OC)cc4)CC3)c(C#N)c2)cc1,-2,4,25*,6,-3,40*,13*
C=C(C)/C=C1/CN(Cc2ccc3c(c2)OCO3)C(=N)N1C(=O)OCc1ccccc1,x,x,-11,x,x,x,x
CCCCCCCCCCCC1=C(O)C(=O)C=C(O)C1=O,-3,2,x,6,x,x,x
CCOC(=O)c1c(C)[nH]c(C(=O)OCC(=O)Nc2sccc2C(N)=O)c1C,16,1,33*,5,-2,18,44*
Cc1cc(=O)oc2cc(OCC(=O)OC(C)C(=O)NC3CCCC3)ccc12 (stereo unspecified),-2,15,0,1,2,x,x
Brc1cc(Br)c2nc3c(cc2c1)CCC3,-17,0,26*,-1,-2,71*,1
N#CC(C(=O)C12CC3CC(CC(C3)C1)C2)c1nc2ccccc2[nH]1 (stereo unspecified),7,3,35*,25,-6,24,0
N#C/C(=C\c1ccncc1)c1nc2ccccc2o1,-1,10,1,6,28,x,x
CCCNC(=O)c1cc(Cl)c(NC(=O)C2=C(C)OCCS2)cc1OC,-2,0,26*,7,0,32*,-2
COc1ccc(Nc2nc(NCc3cccs3)nc3ccsc23)cc1OC,x,0,15,10,x,x,x
CCCc1c(C(=O)N/N=C/c2c[nH]c3ccccc23)nnn1-c1nonc1N,x,-4,4,30,x,x,x
CCOC(=O)c1[nH]c2cc3c(cc2c1NC(=O)CN1CCCCC1C)OCO3 (stereo unspecified),1,x,x,x,2,x,x
CCOC(CCn1ccc(O)c(Cc2ccc(Cl)cc2)c1=O)OCC,1,-2,35*,11,1,11,-1
NC(=O)c1cc(NC(=O)CCc2nc3ccccc3s2)cc(C(N)=O)c1,-8,6,37*,7,-4,31*,5
CCOC(=O)CSc1nc(CC)nc2ccccc12,-1,-2,106*,5,10,121*,-8
Cc1cc(NC(=O)CSc2nc(C(C)C)nc3ccccc23)no1,-4,0,118*,11,6,124*,-14
COc1ccc(C2CC(=O)C(c3cccc(F)c3)=CN2Cc2ccccc2)cc1 (stereo unspecified),x,x,13,x,x,x,x
NC(c1csc(NC(=O)Nc2cccc(Cl)c2)n1)C1CCCCC1 (stereo unspecified),x,2,26*,5,x,23,-3
S=c1nc(-c2ccccc2)n(CCCn2ccnc2)c2c1CCCC2,-9,1,47*,41*,1,46*,-2
Cc1ccc(S(=O)(=O)N(C)C)cc1NC(=O)c1cncc(Br)c1,-2,-1,27*,13,-1,21,-2
O=C(NCc1ccc(Cl)cc1)C1CCCN(c2ncccn2)C1 (stereo unspecified),x,x,-10,x,x,x,x
SMILES,BJeLR viability,Mtb FBA inh,PrPC surface inh,GDH-TPI inh,RecA splice inh,PrPC TRFRET cf,LD9 cytotox
COc1cc(C(=O)Nc2ccc3c(c2)ncn3C)cc(OC)c1OC,29,-2,77*,-1,3,73*,0
CCCCNC(=O)CSc1nc(CCC)nc2ccccc12,8,0,46*,3,6,59*,-6
CCOC(=O)CSc1nc(Cc2ccccc2)nc2ccccc12,7,-1,64*,1,23,89*,-1
CNC(=O)OCc1nc(SSC(C)(C)C)n(C)c1COC(=O)NC,x,-5,50*,-6,x,23,92*
COC(=O)CSc1nc(Cc2ccccc2)nc2ccccc12,7,3,68*,7,14,91*,-7
CCOC(=O)c1cccc(NC(=O)c2cc3sccc3n2C)c1,-2,-2,7,8,11,x,x
S=C(NCC1CCCCC1)OC1CCC12CCC(c1ccccc1)CC2 (stereo unspecified),x,x,-9,x,x,x,x
Cc1cc(=O)oc2cc(OCC(=O)NCc3ccncc3)ccc12,1,18,-8,-3,-1,x,x
CN(C)S(=O)(=O)c1ccc(NC(=O)CSc2ncnc3ccccc23)cc1,2,5,50*,7,19,53*,-13
Cc1ccccc1-n1sc2cc(F)ccc2c1=O,x,3,-6,-1,x,x,x
COc1ccc(C(=O)Nc2scc(-c3ccc(Cl)cc3Cl)c2C(N)=O)cc1,3,1,68*,11,-2,34*,6

# Screening data: PubChem BioAssay, several laboratories
